# According to the supplement of paper PMC10981050:
# Where “and” joins values, the source holds several entries; their conditions need not be identical. Equal entries are not always repeated. Structures can show the parent of a compound that is named as a salt.
# What was measured:
# Experiment in all cases: cell viability relative to vehicle control; higher = less cytotoxic
# Details in all cases: 10 µM
# K562 = system: K562
# Method in brief: (§1)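 Four leukaemia lines, as CRISPR-edited mutant clones and isogenic wild-type clones, were tested against Selleck bioactive, kinase and epigenetic probe libraries after removal of identity-inconsistent compounds. Cells were exposed to a single 10 µM dose for 48 h, and CellTiter-Glo luminescence was then read. Viability was calculated relative to the on-plate vehicle control.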
# MARIMO = system: MARIMO
# Method in brief: as §1
# MOLM14 = system: MOLM14
# Method in brief: as §1
# OCI-AML2 = system: OCI-AML2
# Method in brief: as §1
Structure (SMILES),cell viability (K562; SRSF2 genotype: SRSF2 P95H/wt),cell viability (K562; SRSF2 genotype: SRSF2 wt/wt) [%],cell viability (MARIMO; SRSF2 genotype: SRSF2 P95H/wt) [%],cell viability (MARIMO; SRSF2 genotype: SRSF2 wt/wt) [%],cell viability (MOLM14; SRSF2 genotype: SRSF2 P95H/wt) [%],cell viability (MOLM14; SRSF2 genotype: SRSF2 wt/wt) [%],cell viability (OCI-AML2; SRSF2 genotype: P95H/wt) [%],cell viability (OCI-AML2; SRSF2 genotype: wt/wt) [%]
O=C(/C=C/c1ccc(O)cc1)c1ccc(O)cc1O [Isoliquiritigenin],86.2% and 94.8%,84.4,83.3,98.4,53.5,74.7,89,98
C[C@@]12C[C@@]3(O)O[C@@H](O1)[C@]1(COC(=O)c4ccccc4)[C@@H]3C[C@]12O[C@@H]1O[C@H](COC(=O)c2ccccc2)[C@@H](O)[C@H](O)[C@H]1O [Benzoylpaeoniflorin],99.7% and 101%,93.4,96.2,96.7,104,97.8,93.9,102
CCCN[C@H]1CCc2nc(N)sc2C1 [Pramipexole dihydrochloride],103% and 96.9%,110,103,94.2,79.1,97.8,103,111
CCC(=O)O[C@]1(C(=O)CCl)[C@@H](C)C[C@H]2[C@@H]3C[C@H](F)C4=CC(=O)C=C[C@]4(C)[C@@]3(F)[C@@H](O)C[C@@]21C [Halobetasol Propionate],92.5% and 97.2%,89,101,98.1,76.3,85.8,99.3,105
Cn1c2ccccc2c2c3c(c4c5ccccc5n(CCC#N)c4c21)CNC3=O,104% and 99.7%,97.7,85.5,93.9,42.6,36.8,62.8,65.6
CC1=NN(c2ccccc2)C(=O)C1 [Edaravone (MCI-186)],107% and 105%,107,111,108,96.3,109,116,103
COc1ccc(-c2cc(=O)c3c(O)cc(O[C@@H]4O[C@H](CO[C@@H]5O[C@@H](C)[C@H](O)[C@@H](O)[C@H]5O)[C@@H](O)[C@H](O)[C@H]4O)cc3o2)cc1 [Linarin],107% and 103%,102,95.8,101,111,102,103,98.7
Clc1ccc(NN=C(c2ccccc2)c2ccccn2)nc1,17.9% and 15.3%,20,3.72,0.76,1.65,0.71,5.44,3.14
CC(Oc1cc(-c2cnn(C3CCNCC3)c2)cnc1N)c1c(Cl)ccc(F)c1Cl [(S)-crizotinib],85.7% and 81%,74.8,84.4,92,78.2,86.2,88.8,75.3
CC(O)c1cc(C(=O)N[C@@H](C)Cn2ccc(-c3ccc(C#N)c(Cl)c3)n2)n[nH]1 (stereo partly drawn),87.9% and 91.4%,93.3,90.6,93.5,98.8,98,91.4,102
CCOc1cc(C=O)ccc1OC(C)=O [Ethyl vanillin acetate],103% and 99.2%,102,105,108,96.4,98.5,98,108
O=C(O)c1ccc2c3c1cccc3c(=O)n1c3ccccc3nc21,104% and 102%,102,107,106,96.6,99.9,104,97.5
O=C1[C@H](CC[C@H](O)c2ccc(F)cc2)[C@@H](c2ccc(O)cc2)N1c1ccc(F)cc1 [Ezetimibe (Zetia)],86.1% and 94.8%,102,80.6,91,82.7,90.1,80.8,88.2
CC/C(=C(/CC)c1ccc(O)cc1)c1ccc(O)cc1 [Diethylstilbestrol],80.1% and 78.1%,78.8,84.5,87.1,75.1,87.8,74.8,81.4
COc1cc(C[C@H](C)[C@H](C)Cc2ccc3c(c2)OCO3)ccc1O [Anwuligan],88.8% and 87%,87.9,87,94.9,88.3,83.1,76.8,83.5
Nc1ccn([C@@H]2CS[C@H](CO)O2)c(=O)n1 [Lamivudine (Epivir)],100% and 99.5%,102,105,104,99.8,105,106,114
COc1ccnc(C[S+]([O-])c2nc3cc(-n4cccc4)ccc3[nH]2)c1C (stereo not drawn) [Ilaprazole],90.7% and 95.4%,92.4,87.3,105,99.9,101,82.5,97.3
OC(CC1c2ccccc2-c2cncn21)C1CCCCC1 (stereo not drawn),85.4% and 94.1%,97.5,80,93.1,90.6,93.5,89.8,99.7
COc1ccc(Cn2ccc3ccc(C(=O)NO)cc32)cc1,91.2% and 87.7%,84.4,65.9,75.9,84.1,81.6,69.3,75.5
N#Cc1cc(-c2n[nH]c(-c3ccncc3)n2)ccn1 [Topiroxostat],90.1% and 106%,94,104,111,104,103,98.8,100
Clc1ccc(COC(Cn2ccnc2)c2ccc(Cl)cc2Cl)cc1 (stereo not drawn) [Econazole nitrate (Spectazole)],67.2% and 76.7%,70.1,64.3,71,58.2,73,57.8,52.4

Structure (SMILES),cell viability (K562; SRSF2 genotype: SRSF2 P95H/wt),cell viability (K562; SRSF2 genotype: SRSF2 wt/wt) [%],cell viability (MARIMO; SRSF2 genotype: SRSF2 P95H/wt) [%],cell viability (MARIMO; SRSF2 genotype: SRSF2 wt/wt) [%],cell viability (MOLM14; SRSF2 genotype: SRSF2 P95H/wt) [%],cell viability (MOLM14; SRSF2 genotype: SRSF2 wt/wt) [%],cell viability (OCI-AML2; SRSF2 genotype: P95H/wt) [%],cell viability (OCI-AML2; SRSF2 genotype: wt/wt) [%]
NS(N)(=O)=O [Sulfamide],104% and 96%,108,98.6,103,102,107,98.4,108
Cc1cc(OCCCS(C)(=O)=O)cc(C)c1-c1cccc(COc2ccc3c(c2)OC[C@H]3CC(=O)O)c1,92.7% and 94.6%,91.3,93.2,104,94.3,98.2,85,101
CC1(C)[C@@H](O[C@H]2O[C@H](C(=O)O)[C@@H](O)[C@H](O)[C@H]2O[C@@H]2O[C@H](C(=O)O)[C@@H](O)[C@H](O)[C@H]2O)CC[C@]2(C)[C@H]3C(=O)C=C4[C@@H]5C[C@@](C)(C(=O)O)CC[C@]5(C)CC[C@@]4(C)[C@]3(C)CC[C@@H]12 [Diammonium Glycyrrhizinate],98.9% and 104%,99.1,101,99.7,100,103,101,114
C=C1CCC2C(C)(CO)C(O)CCC2(C)C1CC=C1C=COC1=O (stereo not drawn) [Dehydroandrographolide],75.2% and 78.9%,75.8,77.8,96.3,83.8,93.9,74.6,86.5
Cc1cc(C(C)Nc2ccccc2)c2nc(N3CCOCC3)cc(=O)n2c1 (stereo not drawn),92.6% and 97.6%,93.3,90.7,90.4,70.9,69,73.4,76.6
CN1CCN(c2ccc(-c3ccncc3-c3cc(F)c(O)c(F)c3)cc2)CC1,94.2% and 97.1%,95.9,80.1,85.4,66.4,88.8,99.5,91.1
Nc1ccc2ncnc(NCCc3ccc(Oc4ccccc4)cc3)c2c1,68.5% and 56.3%,67.6,62.7,58.3,69.8,63.6,52.3,51.5
COC(=O)c1ccccc1O [Methyl salicylate],101% and 96.7%,94.8,99.2,104,96.3,104,94.3,102
CC[C@@H](CO)NCCN[C@@H](CC)CO [Ethambutol HCl],99.5% and 99.3%,98.7,99.4,112,100,102,104,107
CS(=O)(=O)CCNCc1ccc(-c2ccc3ncnc(Nc4ccc(OCc5cccc(F)c5)c(Cl)c4)c3c2)o1,54.6% and 37%,56.7,88.7,90.3,86.2,60.6,65,59.5
CC(C)(C)OC(=O)Nc1ccc(-c2cc(C(=O)NCCCCCCC(=O)NO)no2)cc1,1.43% and 12.4%,5.74,9.27,11.5,0.79,0.64,1.39,2.31
CCCNC(=O)c1cn2ncnc(Nc3cc(C(=O)NC4CC4)ccc3C)c2c1C,90.9% and 95.7%,93.3,99.5,101,91.8,95.8,91.3,95.9
O=c1cc(CN2CCOCC2)occ1OCCCCCSc1ccnc2cc(C(F)(F)F)ccc12,59.9% and 65.2%,60.1,49.4,37.7,58.9,68.5,27.6,34.3
C=C1CC[C@H]2O[C@]2(C)CC[C@@H]2[C@@H]1CC2(C)C [Caryophyllene oxide],100% and 97%,105,102,105,103,107,112,98
C[C@@H](CN1CC(=O)NC(=O)C1)N1CC(=O)NC(=O)C1 [Dexrazoxane],113% and 103%,110,88.2,96.9,89.8,97.9,96.8,99.9
"CC(C)n1nccc1-c1ncccc1COc1cccc(O)c1C=O [Voxelotor(GBT440, GTx011)]",97.7% and 98.4%,91.8,104,103,85.8,94,99.7,98.3
COc1cc(O)cc2c1C(=O)C[C@@H](c1ccccc1)O2 [Alpinetin],107% and 103%,96.5,101,109,109,110,102,106
O=C(O)Cc1cccc(OCCCN(Cc2cccc(C(F)(F)F)c2Cl)CC(c2ccccc2)c2ccccc2)c1,98.2% and 93.9%,92.9,97.9,113,88.6,96.7,90.9,98.5
CCOc1ccc2ccccc2c1C(=O)N[C@@H]1C(=O)N2[C@@H]1SC(C)(C)[C@@H]2C(=O)O [Nafcillin Sodium],106%,101,104,115,101,108,98,107
Cc1cc(/N=N/c2ccc(S(=O)(=O)Nc3ccccn3)cc2)c(N)cc1O,76.8% and 80.2%,79.7,56.9,53.3,36.3,34.8,26.2,48.7
